Screening results from PubChem.
Coupling enz: qHTS Assay for Inhibitors of Fructose-1,6-bisphosphate Aldolase from Giardia Lamblia: Coupling assay counterscreen. coupling enzyme system counterscreen, AmpLite Red fluorescence. activity change, negative = inhibition, % at 58.2 µM, hits read low. hit rate 0.67% among 290,000. AID 2472, 2010; in the data active means activity change below about -30%
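Coupling enzymes only (glyceraldehyde-3-phosphate) + compound, at 57.5 uM final, 10 min RT; add substrate/coupling/AmpLite Red mix, 20 min RT; fluorescence ex 525/em 598 nm. Actives flag coupling-system interference.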
Tau fluor cs: Counterscreen qHTS for Inhibitors of Tau Fibril Formation, Fluorescence Polarization; hit rate 0.93% among 280,000; tau K18 P301L Alexa594 fluorescence, heparin fibrillization; Potency, µM (doses to about 57.7 µM), inactives show top-dose activity change, negative = decrease; AID 1463, 2008; further: potency means the concentration at half of the fitted maximal effect; nearly all actives have a fitted effect of over 55% in size
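Human tau K18 P301L (15 uM unlabeled, 0.24 uM Alexa 594-labeled) in 100 mM sodium acetate pH 7 with 20 uM heparin, 6 hr at 37 C. ThT 30 uM added, 1 hr ambient; Alexa 594 FP and total fluorescence read at 555/632 nm.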
Tau fibril FP: qHTS for Inhibitors of Tau Fibril Formation, Fluorescence Polarization | Microtubule-associated protein tau (Homo sapiens), P10636 | K18 P301L tau heparin fibrillization, Alexa594 FP, 6 h | Potency, µM (doses to about 57.7 µM), for the others: at the top dose activity, negative = inhibition, hits mostly inhibitors | hit rate 0.39% among 280,000 | AID 1468, 2008; further: potency means the concentration at half of the fitted maximal effect; nearly all actives have a fitted effect of over 55% in size
Target sequence (P10636 561-689 P618L limits assumed): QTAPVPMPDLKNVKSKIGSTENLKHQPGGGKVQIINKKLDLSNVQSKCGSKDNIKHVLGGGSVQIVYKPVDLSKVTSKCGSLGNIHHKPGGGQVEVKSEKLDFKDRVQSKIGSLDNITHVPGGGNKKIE
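Compound effects on tau fibrillization are measured by Alexa 594 fluorescence polarization (ex 555, em 632 nm). K18 P301L tau is used at 15 uM with 0.24 uM labeled tracer, and 20 uM heparin induces aggregation over 6 hr at 37 C.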
Tau fibril ThT: qHTS for Inhibitors of Tau Fibril Formation, Thioflavin T Binding | Microtubule-associated protein tau (Homo sapiens), P10636 | recombinant tau K18 P301L (four-repeat tau fragment), heparin-induced fibrillization, ThT fluorescence | Potency, µM (doses to about 57.4 µM), for the others: at the highest dose activity, negative = inhibition, usual class: inhibitors | hit rate 2.1% among 270,000 | AID 1460, 2008; further: potency means the concentration at half of the fitted maximal effect; nearly all actives have a fitted effect of over 55% in size
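Heparin-induced fibrillization of the P301L-mutant K18 repeat-domain fragment of human tau was followed by ThT binding in quantitative high-throughput format.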
USP1-UAF1 inh: Inhibitors of USP1/UAF1: Primary Screen; Ubiquitin carboxyl-terminal hydrolase 1 (Homo sapiens), O94782; recombinant USP1/UAF1, Ub-Rhodamine cleavage fluorescence; Potency, µM (series often up to 57.1 µM), for inactives: top-dose activity change, negative = inhibition, most hits filed as inhibitors; hit rate 0.23% among 390,000; AID 743255, 2014; further: potency means the concentration at half of the fitted maximal effect; nearly all actives have a fitted effect of over 60% in size
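Step one: compound is pinned into 1nM USP1/UAF1 in HEPES pH 7.8 buffer with TCEP. Step two: 15 min room-temperature incubation. Step three: Ub-Rho (150nM final) starts cleavage, tracked by fluorescence over six one-minute reads.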
Active calls of the source: *; ? = inconclusive; · = not tested or not shown; [ ] = another dose, or the depositor's remark. Rows were chosen to be rich in hits. Some 2.3% of all compounds tested hit in one or more screens of this group. Unless noted, the call rests on the fitted dose curve; in most records, active means well fitted curve in the direction sought with a large enough effect; inconclusive means small, poorly fitted or top-dose-only effect, or another doubt; inactive means no such curve, though single readings can be large; an effect the other way counts as inactive or inconclusive. On the % scale 0 is the no-effect control and ±100 the full control effect.

SMILES | Coupling enz | Tau fluor cs | Tau fibril FP | Tau fibril ThT | USP1-UAF1 inh
Cc1cc(C)cc(OCCSc2nc3ccc(NC(=O)c4cccs4)cc3s2)c1 | · | ? | 7.08µM* | 7.3% | 1.8%
COc1ccc(/C=C/C(=O)c2c(O)c(OC)c3occc3c2OC)cc1 | -2.0 | ? | 3.1% | 4.47µM* | -7.2%
NC(=O)c1c(NC(=O)Cc2ccccc2)sc2c1CCN(Cc1ccccc1)C2 | 0.5 | · | · | · | -12.8%
O=S(=O)(c1ccccc1)N1CCN=C1SCc1ccccc1Cl | -40.0* | ? | -14.6% | -7.4% | -17.7%
CCOc1ccc(NC(=S)Nc2cccc3cnccc23)cc1 | -44.5* | -26.0% | -9.4% | ? | -14.6%
COc1ccccc1NC(=O)c1sc2nc(C)c(C(=O)Nc3ccc(C)cc3C)c(-c3ccco3)c2c1N | · | -21.3% | -11.6% | ? | 16.6%
COc1cc(C(=S)N2CCCCC2)ccc1O | -36.8* | -17.2% | -13.1% | -22.7% | -7.9%
Cc1ccc2[nH]c(-c3ccc(F)cc3F)cc(=O)c2c1 | -3.6 | -4.6%[81.3 µM] | 7.6%[81.3 µM] | -7.2%[81.4 µM] | ·
O=C1C(=O)N(Cc2ccc(Cl)c(Cl)c2)c2ccccc21 | -1.4 | -26.8% | -3.6% | 14.1µM* | ·
CCNC(=S)N=Nc1c(O)[nH]c2ccc([N+](=O)[O-])cc12 | -10.7 | -13.2% | 5.9% | ? | -2.2%
Nc1cc(S(=O)(=O)O)cc([N+](=O)[O-])c1O | -1.1 | -3.0% | 0.2% | -4.7% | -14.7%
O=C(COC(=O)c1ccc(O)cc1)Nc1cccc(S(=O)(=O)NC2=NCCCCC2)c1 | 1.4 | -18.3% | -11.3% | -8.7% | -7.7%
CN1/C(=C\P(=O)(N(C)C)N(C)C)C(C)(C)c2ccccc21 | -0.6 | ? | ? | 31.6µM* | -10.2%
CCOC(=O)c1oc2cccc(OCC(O)CNC(C)C)c2c1C (configuration not stated) | -75.5* | -9.3% | -2.3% | -2.1% | 4.0%
COC(=O)CCCC1=CC2=C(c3ccccc3)C(=O)C(C)(OC(=O)C3CCCC3)C(=O)C2=CN1CCCOC(C)C (configuration not stated) | -24.6 | -15.9%[11.6 µM] | 10.7%[11.6 µM] | ? | ·
O=S(=O)(c1ccc2ccccc2c1)N1CCOCC1 | -1.7 | · | · | · | 1.0%
Cc1ccc2c(=O)cc(C(=O)Nc3c(C(=O)c4ccc(F)cc4)oc4ccccc34)oc2c1C | · | -1.2% | -0.7% | 3.5% | -20.8%
C[C@@]12CCC3c4ccc(OC5C=CC(c6ccccc6)OC5CO)cc4CCC3C1CCC2=O (some centres not stated) | -1.0 | -10.5%[11.6 µM] | 2.9%[11.6 µM] | ? | ·
COc1ccc([N+](=O)[O-])cc1-c1[nH]c(-c2ccc(C(=O)O)cc2)nc1-c1ccccc1 | -0.5 | · | · | · | -8.8%
O=C(NCCn1cc(SCc2ccc(Cl)cc2)c2ccccc21)c1cccs1 | · | 8.91µM*[quencher] | -19.4% | ? | ?
Cc1onc(-c2c(F)cccc2Cl)c1C(=O)OCC(=O)c1c[nH]c2ccccc12 | -3.6 | 17.8µM*[quencher] | 17.8µM* | -3.3% | -7.2%
COc1ccc(SN=C2C(C)=CC(=O)C=C2C)cc1 | 3.2 | ? | ? | 2.82µM* | -15.0%
COc1ccc(/C=N/OCC(=O)N=Nc2c(O)[nH]c3ccc(Br)cc23)cc1 | 0.6 | ? | ? | 5.01µM* | -9.5%
COC(=O)c1c(C)[nH]c(C=Nc2ccc(OC)cc2)c1C | -4.2 | -6.1% | -1.4% | -7.2% | -29.4%
CC(=O)OC1=C(C#N)Cn2ccc3cccc1c32 | -40.9* | 1.9% | 1.6% | -6.5% | ·
SMILES | Coupling enz | Tau fluor cs | Tau fibril FP | Tau fibril ThT | USP1-UAF1 inh
Oc1ccc(/C=C\c2cc(O)cc(O)c2)cc1 | 0.8 | 14.1µM*[quencher] | 10.0% | 14.1µM* | ·
Oc1ccccc1-c1nc2cnccn2c1Nc1ccc(Cl)cc1 | · | 12.6µM*[quencher] | -1.4% | -14.2% | -26.2%
Cc1cccnc1NC(=O)CCn1c(=O)oc2ccccc21 | · | · | · | · | -16.6%
COc1cc(/C=N/n2c(=S)[nH]nc(C)c2=O)cc([N+](=O)[O-])c1O | 5.2 | -10.7% | -1.6% | -4.7% | -18.8%
Cc1ccc(N)cc1O | · | · | · | · | -21.8%
CSc1ncc2c(n1)-c1ccccc1N(Cc1ccccc1)S2(=O)=O | · | ? | -11.0% | -12.3% | -5.9%
COc1ccc(-c2noc(CNC(=O)c3ccccc3Br)n2)cc1 | · | 3.7% | -5.1% | ? | -10.3%
O=c1c(O)c(-c2ccc(O)cc2)oc2cc(O)cc(O)c12 | -4.6 | ? | 8.2% | 12.6µM* | 6.5%
Cc1nc2nc(NC(=O)CC(C)C)[nH]n2c(=O)c1Cc1ccccc1 | · | 2.9% | -2.6% | -4.4% | -4.1%
COc1ccccc1N1C(=N)S/C(=C\c2ccc(-c3ccccc3C(=O)O)o2)C1=O | 5.5 | -3.6% | 7.9% | ? | -15.2%
CN1/C(=C\C(=O)Nc2cccc(Cl)c2)C(C)(C)c2ccccc21 | -3.4 | 14.1µM*[quencher] | 8.1% | ? | -20.0%
O=[N+]([O-])c1cc(/C=N/n2cnnc2)ccc1N1CCCC1 | 0.1 | -9.1% | 5.1% | 7.94µM* | -16.8%
CCC(NC(C)C)C(O)c1ccc(O)c2[nH]c(=O)ccc12 (configuration not stated) | -3.0 | -4.1% | 3.9% | -6.6% | -20.6%
O=C(NCCc1ccccc1)[C@@H]1CC=C[C@@H]2CCN(Cc3ccccc3)C(=O)[C@@H]21 | · | · | · | · | -17.9%
O=C(Nc1ccn(CCCN2CCN(Cc3ccc(F)cc3)CC2)c(=O)n1)OCc1ccccc1 | · | · | · | · | -16.3%
CCc1ccc(-c2cc3c(=O)n(CC(=O)NCCN4CCCCC4C)nc(C)n3n2)cc1 (configuration not stated) | 1.3 | · | · | · | -5.9%
Cc1cc(=O)c2c(O)cc(O)c(C)c2o1 | -17.4 | 28.2µM*[quencher] | ? | 25.1µM* | ·
CN1/C(=C\C(=O)Nc2ccc(F)cc2)C(C)(C)c2ccccc21 | -15.7 | 10µM*[quencher] | 9.9% | ? | -14.3%
CN1/C(=C\C(=S)NC(=O)c2ccc([N+](=O)[O-])cc2)C(C)(C)c2ccccc21 | 0.6 | -2.9% | 3.4% | ? | 1.8%
CC(=O)n1cc(C(C[N+](=O)[O-])SCCN)c2ccccc21 (configuration not stated) | -0.6 | -18.9% | -9.9% | 12.6µM* | -22.7%
O=Cc1cc(N=Nc2ccccc2Cl)ccc1O | 8.7 | ? | ? | 12.6µM* | ?
Cc1cc(O)c(NC(=S)NC(=O)c2ccc(-c3ccc(Cl)cc3)o2)cc1C | -2.0 | 7.94µM*[quencher] | ? | 11.2µM* | -7.5%
BrC(=C\c1ccccc1)/C=N/Nc1nc2ccccc2[nH]1 | -12.2 | ? | -8.9% | 25.1µM* | -18.1%
CCN(CC)c1ccc(NC(=O)COCc2cc(-c3ccc4c(c3)OCO4)on2)c(C)c1 | · | ? | 9.9% | 2.82µM* | -18.8%
COc1ccc(-c2oc(NC(=O)c3ccc(C)cc3)c(C#N)c2-c2ccc(OC)cc2)cc1 | -0.9 | ? | 9.9% | -10.3% | -6.6%
